Bioassay records: PubChem BioAssay, National Center for Advancing Translational Sciences (NCATS)
Hits are enriched below; roughly 18% of the tested compounds scored in any of these assays.
DT40 TDP1 no CPT – qHTS for Inhibitors of human tyrosyl-DNA phosphodiesterase 1 (TDP1): qHTS in cells in absence of CPT. AID 686978, 2013. Potency, µM (doses to about 46.2 µM), hits mostly inhibitors. DT40 Tdp1-/- hTDP1 cells, no CPT, ATP luminescence, 48 h. actives 15% (n = 420,000); also: nearly all actives have a fitted effect of over 55% in size
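No-CPT arm: Tdp1-/-;hTDP1 DT40 cells (400/well) plus compounds, incubated ≥48 hr at 37 °C. Readout CellTiter-Glo luminescence.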
VDR inhibitor – Inhibitors of the vitamin D receptor (VDR): qHTS | AID 504847, 2011 | actives 0.93% (n = 400,000) | VDR-SRC2-3 peptide fluorescence polarization, 2 h | Potency, µM, actives largely listed as inhibitors
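Two reagent solutions held at 4 deg C in the dark were dispensed, compounds pinned at 23 nl, and the mixture incubated 2 h at room temperature. Read-out: fluorescence polarization of VDR–SRC2-3 peptide binding.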
GCN5L2 inh – qHTS Assay for Inhibitors of GCN5L2. Histone acetyltransferase KAT2A (Homo sapiens), Q92830. GCN5L2 HAT assay, ThioGlo1 CoA-SH fluorescence. Potency, µM (top dose mostly 58.9 µM), usual class: inhibitors. actives 0.21% (n = 390,000)
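Enzyme at 20nM final was mixed with library compounds for 15 min at room temperature. Peptide H3(1-25) at 75uM, acetyl-CoA at 70uM and ThioGlo1 at 50uM were then added. Plates were read immediately and after 20 min (Ex340nm/Em540nm).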
PLK1 PBD inh – qHTS for Inhibitors of PLK1-PDB (polo-like kinase 1 - polo-box domain): Primary Screen; Serine/threonine-protein kinase PLK1 (Homo sapiens), P53350; Plk1 PBD binding of FITC phosphopeptide, fluorescence polarization; Potency, µM, hits mostly inhibitors; actives 2.8% (n = 360,000); AID 720504, 2013; also: series mostly up to about 57 µM; nearly all actives have a fitted effect of over 65% in size
TDP1 block – qHTS Assay for Inhibitors of Tyrosyl-DNA Phosphodiesterase (TDP1); recombinant TDP1, AlphaScreen DNA substrate cleavage; actives 0.28% (n = 350,000); Tyrosyl-DNA phosphodiesterase 1 (Homo sapiens), Q9NUW8; Potency, µM (top dose mostly 130 µM), actives largely listed as inhibitors; also: nearly all actives have a fitted effect of over 40% in size
Target sequence (Q9NUW8 whole entry, looked up): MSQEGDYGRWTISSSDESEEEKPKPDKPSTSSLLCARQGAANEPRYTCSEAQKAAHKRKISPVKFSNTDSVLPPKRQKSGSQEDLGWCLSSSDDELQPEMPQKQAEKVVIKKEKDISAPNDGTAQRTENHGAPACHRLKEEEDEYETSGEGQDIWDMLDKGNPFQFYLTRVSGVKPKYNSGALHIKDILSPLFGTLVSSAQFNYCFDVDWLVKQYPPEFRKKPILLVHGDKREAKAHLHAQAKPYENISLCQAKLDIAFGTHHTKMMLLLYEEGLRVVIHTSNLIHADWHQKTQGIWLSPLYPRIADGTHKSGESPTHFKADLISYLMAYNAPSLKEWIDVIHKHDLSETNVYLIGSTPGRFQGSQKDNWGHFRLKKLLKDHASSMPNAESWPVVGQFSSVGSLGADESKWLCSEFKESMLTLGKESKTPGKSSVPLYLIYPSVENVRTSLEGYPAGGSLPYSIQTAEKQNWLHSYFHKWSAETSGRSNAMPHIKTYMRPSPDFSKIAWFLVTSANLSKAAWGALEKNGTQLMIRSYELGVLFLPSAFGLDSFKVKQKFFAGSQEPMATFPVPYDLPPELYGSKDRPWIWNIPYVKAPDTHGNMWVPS
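Compounds were preincubated with Tdp1 (1 nM final) for 15 min at room temperature before substrate (15 nM final) started a 5 min reaction; beads (10 ug/ml final) were then added for 10 min before AlphaScreen detection.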
DT40 TDP1 CPT – qHTS for Inhibitors of human tyrosyl-DNA phosphodiesterase 1 (TDP1): qHTS in cells in presence of CPT; Potency, µM (highest dose often 46.2 µM), usual class: inhibitors; actives 12% (n = 420,000); AID 686979, 2013; chicken DT40 Tdp1-/-;hTDP1 cells + 20 nM CPT, ATP luminescence, 48 h; also: nearly all actives have a fitted effect of over 55% in size
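Cell growth measured by CellTiter-Glo luminescence after a minimum 48 h, 37 C compound exposure with 20 nM CPT in Tdp1-knockout DT40 cells stably expressing hTDP1, seeded 400/well; qHTS titration format.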
Numbers stand for hits; – = inactive; ? = inconclusive; · = no result given. Calls follow the shape of the dose curve; as a rule, active = well fitted curve in the direction sought with a large enough effect; inconclusive = small, poorly fitted or top-dose-only effect, or another doubt; inactive = no such curve, though single readings can be large; an effect the other way counts as inactive or inconclusive.

SMILES | DT40 TDP1 no CPT | VDR inhibitor | GCN5L2 inh | PLK1 PBD inh | TDP1 block | DT40 TDP1 CPT
O=C1/C(=C/c2ccncc2)SC(=S)N1Cc1ccccc1 | 16µM | 71µM | – | ? | – | ?
CCCN1CCC(=O)N([C@H](CSc2ccccc2)Cc2ccccc2)CC1 | 11µM | – | – | – | · | 11µM
Cc1ccc(C)c(-c2cc(C(=O)Nc3sc(C)c(C)c3C(N)=O)c3ccccc3n2)c1 | ? | – | – | – | – | 21µM
O=C(NCc1ccccc1)C(C1CC1)n1c(-c2cccs2)nc2ccccc21 (stereo unspecified) | 9.2µM | · | · | – | · | 10µM
CC(C)N1CCc2c(sc(NC(=O)c3ccc(C(=O)c4ccccc4)cc3)c2C(N)=O)C1 | 23µM | – | – | – | – | ?
O=C(CSCc1ccc(F)cc1)N1CCOCC1 | – | – | ? | – | – | –
COc1ccc(CC(=O)Nc2nnc3n2CCS3)cc1 | – | – | – | · | – | –
CCn1nc(C)cc1C(=O)Sc1cccc(Cl)c1 | 4.1µM | ? | – | 19µM | – | 3.7µM
O=C(c1cccc(N2C(=O)C3C4C=CC(C4)C3C2=O)c1)N1CCCCCC1 (stereo unspecified) | ? | – | – | – | – | –
Cc1cc(NS(=O)(=O)c2ccc(NC(=O)COc3ccc(Br)cc3)cc2)nc(C)n1 | ? | ? | – | 2.67µM | – | 14.6µM
CCOc1ccc(OCCC(=O)OCC(=O)NCc2ccccc2)cc1 | – | – | – | – | – | –
COC(=O)C1=C(C(=O)OC)[C@]2([C@@H]3CC=CCN[C@@H](Cc4ccccc4)C(=O)N3Cc3ccccc3)C=C[C@H]1O2 | 12µM | – | · | – | · | 18µM
Cc1ccc2cc(C#N)c(NCCNC(=S)NCCCN(C)C)nc2c1C | 26µM | – | – | – | – | ?
O=[N+]([O-])c1ccc(O)c(/C=N/Nc2ccccn2)c1 | 1.5µM | – | – | – | – | 1.3µM
CCOc1ccccc1C(=O)N1CCOCC1 | – | – | – | – | – | –
CCN(CC)C(=O)Cn1cc(SCC(=O)Nc2cccc(C)c2)c2ccccc21 | ? | – | – | · | – | ?
Cc1ccccc1-c1cncnc1NCc1cccnc1 | – | 50µM | – | · | · | –
Cc1ccccc1C(=O)c1ccccc1C(=O)c1ccccc1 | 16µM | – | · | – | · | ?
O=C(c1ccc(N2C(=O)C3CC=C(Cl)CC3C2=O)cc1)N1CCCCC1 (stereo unspecified) | – | – | – | – | – | –
O=C(NC1CCCCC1)c1cccc2c(-c3ccc(F)c(F)c3)coc12 | ? | · | · | – | · | ?
Cc1ccc2cccc(OCC(=O)Nc3cccc(S(=O)(=O)N4CCCC4)c3)c2n1 | 16µM | – | – | – | – | 21µM
CCOC(=O)c1ccc(NC(=O)c2cc3ccccc3o2)cc1 | ? | – | – | – | – | ?
COc1ccc(S(=O)(=O)NCCc2ccc(F)cc2)cc1 | – | – | – | – | – | –
COc1cccc(-n2sc3c(c2=S)-c2cc(OC)ccc2NC3(C)C)c1 | ? | – | – | – | – | ?
COc1cc2nc(=S)n3[nH]c(CCn4nc(C)cc4C)nc3c2cc1OC | 1.3µM | – | – | – | – | 1.6µM
SMILES | DT40 TDP1 no CPT | VDR inhibitor | GCN5L2 inh | PLK1 PBD inh | TDP1 block | DT40 TDP1 CPT
COC(=O)[C@@H]1C[C@H]1[C@@H](NC(=O)Oc1ccc(F)cc1)c1ccccc1 | · | · | · | · | – | ·
Cc1cc(N(C)C)cc(C)c1/C=C/c1ccnc2ccccc12 | 11µM | · | · | · | · | 14µM
O=[N+]([O-])c1nn(-c2ccc3c(c2)OCCO3)n(O)c1=NCCCO | 21µM | – | – | – | – | 15µM
COc1ccc(-c2noc(CCC(=O)Nc3ccccc3Cl)n2)cc1OC | ? | – | – | · | – | ?
O=C1C2CC=CCC2C(=O)N1c1ccc(Cc2ccncc2)cc1 (stereo unspecified) | 11µM | – | – | – | – | 18µM
NC(=S)N/N=C/c1ccc(-c2cc(Cl)cc(Cl)c2)o1 | 2.1µM | ? | · | – | – | 5.8µM
CCCn1c(NC(=O)c2ccc(Cl)c(S(=O)(=O)N3CCCC3)c2)nc2ccccc21 | 16µM | – | – | – | – | 23µM
N#CC1=C(S)N(c2ccccc2)C(c2ccco2)NC1=O (stereo unspecified) | – | – | – | – | – | –
O=C(NC1CCCC1)C1c2ccccc2OCC(=O)N1CCc1ccccc1 (stereo unspecified) | ? | · | · | – | · | –
COc1ccc(C2Nc3ccccc3C(=O)N2Cc2ccccn2)cc1COc1ccc(NC(C)=O)cc1 (stereo unspecified) | · | · | · | · | – | ·
Cc1ccc(S(=O)(=O)N2CCCC2CNC(=O)C(=O)Nc2ccc(F)cc2)cc1 (stereo unspecified) | 16µM | – | – | – | – | 21µM
COc1ccc(Cl)cc1NC(=O)c1noc2c1CCc1ccccc1-2 | – | – | – | · | – | –
CCOC(=O)c1c(C)[nH]c(CCC(=O)Nc2c(Cl)cc(OC)cc2OC)c1C | ? | – | – | · | – | ?
COc1cc2cc(CNc3ccccc3)c(=O)n(CC(=O)Nc3ccccc3)c2cc1OC | 18µM | – | – | · | – | ?
CCCN1C(=O)C(O)(CC(=O)c2cccc(OC)c2)c2ccccc21 (stereo unspecified) | 3.3µM | ? | – | – | – | 4.1µM
COc1ccc(OC)c(/C=C/C(=O)NCCc2nc3ccccc3[nH]2)c1 | 12µM | – | – | – | – | 7.3µM
CCCN1CCC(NC(=O)C2CC=CCC2C(=O)O)CC1 (stereo unspecified) | – | – | – | – | – | –
O=C(NCc1ccc(Cl)cc1)c1cc(-c2ccco2)on1 | – | – | – | – | – | –
Clc1nssc1=Nc1ccccc1 | 15µM | 45µM | 4µM | 2.4µM | – | 16µM
Cc1ccc2[nH]c(=O)c(CN(CCCO)Cc3nnnn3Cc3ccco3)cc2c1 | ? | – | · | · | – | ?
Cc1ccc(Cn2nc(C)c(NC(=O)c3cc(-c4ccc5c(c4)OCO5)on3)c2C)cc1 | ? | – | – | – | – | 16µM
O=C(COC(=O)c1ccc(O)cc1O)c1ccc(Cl)cc1 | – | – | – | – | – | –
Cc1ccc(C(NC(=O)N2CCCCC2)=C(Cl)Cl)cc1F | – | ? | – | – | – | 13µM
O=Nc1nc2ncccn2c1-c1ccccc1 | 0.52µM | ? | · | 7.5µM | · | 0.092µM
CN(C)CCCNS(=O)(=O)c1cc(Cl)ccc1Cl | – | – | – | – | – | –
O=C(Nc1ccccc1N1CCN(C(=O)c2ccccc2)CC1)c1cc(Br)ccc1Cl | 23µM | – | – | – | – | 18µM
